Results taken from the supplement of paper PMC7695840.

Tests used:
[1] = test system: Staphylococcus aureus MW2 delta-mecA (mecA-); experiment: normalized GFP fluorescence (growth of mecA- strain) (fraction of control range); higher = more growth of mecA- strain; conditions: compound concentration: 150 uM; cefoxitin: subinhibitory; fluorescent label: GFP
Procedure, shortened: (§1)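 In 1536-well plates holding 150 μM compound (1.5% DMSO), a 1:1 mix of pre-induced S. aureus MW2 cells was added at 5 µL/well, in one replicate. One strain carried the gene and DsRed, the other lacked the gene and carried GFP, and the LB held a subinhibitory antibiotic dose chosen daily. Plates stood unshaken for 20 h at 37 °C, 90% humidity, before DsRed (540/590) and GFP (485/520) readings, which were scaled per plate to single-strain control medians, with plates high in untreated ratio and rows above DsRed/GFP 10 dropped.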

[2] = test system: Staphylococcus aureus MW2 (mecA+); experiment: normalized DsRed fluorescence (growth of mecA+ strain) (fraction of control range); higher = more growth of mecA+ strain; conditions: compound concentration: 150 uM; cefoxitin: subinhibitory; fluorescent label: DsRed
Procedure, shortened: as §1

Row | Compound | normalized GFP fluorescence [1] | normalized DsRed fluorescence [2]
1 | CN1CCN(C(=O)O[C@H]2c3nccnc3C(=O)N2c2ccc(Cl)cn2)CC1 | 0.334 | 0.793
2 | NC(=O)C[S@@+]([O-])C(c1ccccc1)c1ccccc1 | 0.234 | 1.11
3 | CC(Cc1ccc(O)cc1)NCC(O)c1cc(O)cc(O)c1 (configuration not stated) | 0.322 | 0.737
4 | C#CCN(C)[C@H](C)Cc1ccccc1 | 0.853 | 0.547
5 | C=C/C=C\CC1=C(C)[C@@H](OC(=O)[C@@H]2[C@@H](/C=C(\C)C(=O)OC)C2(C)C)CC1=O.C=C/C=C\CC1=C(C)[C@@H](OC(=O)[C@@H]2[C@@H](C=C(C)C)C2(C)C)CC1=O | 0.39 | 0.442
6 | CCN(C)C(=O)Oc1cccc([C@H](C)N(C)C)c1 | 0.23 | 0.742
7 | Oc1ccc2c3c1O[C@H]1[C@@H](O)CC[C@@]4(O)[C@@H](C2)N(CC2CCC2)CC[C@]314 | 0.717 | 0.715
8 | CCCC(C)C1(CC)C(=O)NC(=S)NC1=O (configuration not stated) | 0.288 | 0.518
9 | CC1(C)C(C=C(Cl)Cl)C1C(=O)OCc1cccc(Oc2ccccc2)c1 (configuration not stated) | 0.134 | 0.704
10 | CC(=O)O[C@H]1C[C@H](O[C@H]2[C@@H](O)C[C@H](O[C@H]3[C@@H](O)C[C@H](O[C@H]4CC[C@@]5(C)[C@H](CC[C@@H]6[C@@H]5C[C@@H](O)[C@]5(C)[C@@H](C7=CC(=O)OC7)CC[C@]65O)C4)O[C@@H]3C)O[C@@H]2C)O[C@H](C)[C@H]1O[C@@H]1O[C@H](CO)[C@@H](O)[C@H](O)[C@H]1O | 0.391 | 0.766
11 | CN(C)C(=O)Oc1cccc([N+](C)(C)C)c1 | 0.41 | 1.1
